The structures appear in SMILES notation. Inconclusive results are not listed. Values without a mark were called inactive. The source made the active and inactive calls. Calls follow the shape of the dose curve; as a rule, active = well fitted curve in the direction sought with a large enough effect; inconclusive = small, poorly fitted or top-dose-only effect, or another doubt; inactive = no such curve, though single readings can be large; an effect the other way counts as inactive or inconclusive.
% is scaled to controls: 0 for no effect and ±100 for the full control effect; potency is read from the fitted curve at half-maximal effect.

One test concerns astro (control astrocytes). The test can be described thus: Drug repurposing screens with cells derived from glioblastoma tumor samples (AID 1345199). Also: nearly all actives have a fitted effect of over 40% in size. Particulars: viability, ATP luminescence, 48 h; series mostly up to 45.9 µM. The essentials: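 Primary testing used CD133+ neurospheres from four GBM patients, seven concentrations, 48 h exposure and ATP-based viability; confirmation added three slower-growing patient lines.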
Consider `CC1=C(/C=C/C(C)=C/C=C/C(C)=C/C(=O)Nc2ccc(O)cc2)C(C)(C)CCC1`, for which the Potency is 11.2 µM (active).

As to `CN(C)CCC(c1ccccc1)c1ccccn1` (configuration not stated), the Potency entry was “inactive”.

Take `O=C(O)Cc1cccc2ccccc12`: the Potency entry was “inactive”.

In the case of `CC(=O)O[C@]1(C(C)=O)CC[C@H]2[C@@H]3C=C(Cl)C4=CC(=O)[C@@H]5C[C@@H]5[C@]4(C)[C@H]3CC[C@@]21C`, the Potency result is “inactive”.

With `CC(=O)c1ccc(S(=O)(=O)NC(=O)NC2CCCCC2)cc1`, the Potency result was “inactive”.

For `CCn1cc(C(=O)O)c(=O)c2ccc(C)nc21`, the Potency entry was “inactive”.

`CC(=O)N[C@@H](CS)C(=O)O`: the Potency result is “inactive”.

Test system in another test: not listed separately
The test can be described thus: qHTS assay to identify inhibitors of the type 1 interferon - major histocompatibility complex class I in skeletal muscle: Counter screen cell viability and HiBit confirmation (AID 1347412). Also: nearly all actives have a fitted effect of over 60% in size. Particulars: iHSKM muscle cells + IFN-b, HiBiT or CellTiter-Glo, 24 h; HiBiT. The essentials:
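Luminescence read-out: Nano-Glo HiBiT lytic signal from C-terminally HiBiT-tagged HLA-B in CRISPR-edited human myoblasts, plus CellTiter Glo ATP as viability counter screen. IFN-beta 4.0 ng/ml; 24 hrs treatment at 37 C, 5% CO2.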
Consider `C=C1C(=O)[C@@]23C(CC[C@@H]1[C@H]2O)[C@@]12CO[C@]3(O)[C@@H](O)[C@@H]1C(C)(C)CC[C@@H]2O` (some centres not stated), for which the Potency was 8.83 µM (active).

Consider `O=C(Nc1ccccc1-c1cn2c(CN3CCNCC3)csc2n1)c1cnc2ccccc2n1`, for which the Potency is 11.1 µM (active).

Consider `O=C1c2ccccc2-[n+]2ccc3c([nH]c4ccccc43)c21`, for which the Potency was 1.57 µM (active).

On to `NS(=O)(=O)c1ccc(NC2=CC(=O)c3ccccc3C2=O)cc1`, for which the Potency is 3.52 µM (active).

`CC1(C)CCC2=C(O1)c1ccccc1C(=O)C2=O`: the Potency is 22.2 µM (active).

Consider `O=C(NCc1ccccc1)c1csc(Nc2ccncn2)n1`, for which the Potency was 9.91 µM (active).

For the molecule `COc1cc(N2CCC(N3CCN(C)CC3)CC2)ccc1Nc1ncc(Cl)c(Nc2ccccc2S(=O)(=O)C(C)C)n1`, the Potency was 17.6 µM (active).

For `CC(=O)Nc1ccc([C@H](C)C(=O)Nc2ncc(C(C)C)s2)cc1`, the Potency was 2.49 µM (active).

Take `NS(=O)(=O)c1cccc2c1C(=O)c1cccc(O)c1C2=O`: the Potency is 0.557 µM (active).

For the molecule `CC(C)n1nc(-c2ccc3oc(N)nc3c2)c2c(N)ncnc21`, the Potency is 0.0991 µM (active).

For `O=C1C(Cl)=C(NCCN2CCOCC2)C(=O)c2ncccc21`, the Potency is 5.57 µM (active).

With `O=C(O)c1ccccc1C(=O)Nc1ccc(-c2ccccc2)cc1`, the Potency is 14 µM (active).

On to `c1ccc2c(-c3cnn4cc(-c5ccc(N6CCNCC6)cc5)cnc34)ccnc2c1`, for which the Potency is 7.87 µM (active).

Regarding `Cc1nc(N)sc1-c1ccnc(Nc2ccc(N3CCOCC3)cc2)n1`, the Potency was 5.57 µM (active).

Regarding `COc1cc(Nc2ncc(F)c(Nc3ccc4c(n3)NC(=O)C(C)(C)O4)n2)cc(OC)c1OC`, the Potency was 1.25 µM (active).

Regarding `COCCOc1nc(-c2ccc(Cl)c(Cl)c2)n(-c2ccc(NC(=O)CCl)cc2)n1`, the Potency was 3.52 µM (active).

Consider `COc1ccc(-c2nc(N3CCOCC3)c3sc(CN(C)c4ncc(C(=O)NO)cn4)cc3n2)cn1`, for which the Potency was 0.0279 µM (active).

The test is the same for the next values; noted with them: iHSKM muscle cells + IFN-b, HiBiT or CellTiter-Glo, 24 h; HiBiT; at 45.9 µM (top of the series).
`Cc1ccc(C(=O)Nc2cccc(C(F)(F)F)c2)cc1Nc1nc(-c2cccnc2)nc2c1cnn2C`: the activity change, negative = inhibition was -9.48%.

With `CNC1CCC(N(Cc2cccc(-c3ccncc3)c2)C(=O)c2sc3c(F)ccc(F)c3c2Cl)CC1` (configuration not stated), the activity change, negative = inhibition is -27.3%.

For `C[C@H](NC(=O)C(=O)Nc1ccccc1C(C)(C)C)C(=O)N[C@@H](CC(=O)O)C(=O)COc1c(F)c(F)cc(F)c1F`, the activity change, negative = inhibition was -0.932%.

Take `COc1ccc(Cc2nccc3cc(OC)c(OC)cc23)cc1OC`: the activity change, negative = inhibition is -26.2%.

Still in this test, the particulars now being: iHSKM muscle cells + IFN-b, HiBiT or CellTiter-Glo, 24 h; Viability.
As for `C=C1C(=O)[C@@]23C(CC[C@@H]1[C@H]2O)[C@@]12CO[C@]3(O)[C@@H](O)[C@@H]1C(C)(C)CC[C@@H]2O` (some centres not stated), the Potency was 35.2 µM (active).

Consider `O=C(Nc1ccccc1-c1cn2c(CN3CCNCC3)csc2n1)c1cnc2ccccc2n1`, for which the Potency is 15.7 µM (active).

In the case of `O=C1c2ccccc2-[n+]2ccc3c([nH]c4ccccc43)c21`, the Potency was 2.22 µM (active).

On to `NS(=O)(=O)c1ccc(NC2=CC(=O)c3ccccc3C2=O)cc1`, for which the Potency was 4.97 µM (active).

For `CC1(C)CCC2=C(O1)c1ccccc1C(=O)C2=O`, the Potency is 24.9 µM (active).

On to `NS(=O)(=O)c1cccc2c1C(=O)c1cccc(O)c1C2=O`, for which the Potency was 0.496 µM (active).

Consider `O=C1C(Cl)=C(NCCN2CCOCC2)C(=O)c2ncccc21`, for which the Potency is 5.57 µM (active).

Turning to `COCCOc1nc(-c2ccc(Cl)c(Cl)c2)n(-c2ccc(NC(=O)CCl)cc2)n1`, the Potency was 7.87 µM (active).

The same test, now with this note: iHSKM muscle cells + IFN-b, HiBiT or CellTiter-Glo, 24 h; Viability; at 45.9 µM (top of the series).
Turning to `O=C(NCc1ccccc1)c1csc(Nc2ccncn2)n1`, the activity change, negative = inhibition is -20.4%.

With `Cc1ccc(C(=O)Nc2cccc(C(F)(F)F)c2)cc1Nc1nc(-c2cccnc2)nc2c1cnn2C`, the activity change, negative = inhibition is -7.92%.

For the molecule `CO[C@H]1C(=O)[C@]2(C)[C@@H](OC)C[C@H]3OC[C@@]3(OC(C)=O)[C@H]2[C@H](OC(=O)c2ccccc2)[C@]2(O)C[C@H](OC(=O)[C@H](O)[C@@H](NC(=O)OC(C)(C)C)c3ccccc3)C(C)=C1C2(C)C`, the activity change, negative = inhibition is -18.6%.

Turning to `CC(=O)Nc1ccc([C@H](C)C(=O)Nc2ncc(C(C)C)s2)cc1`, the activity change, negative = inhibition was -0.582%.

Regarding `Oc1ccc(C2CCN(c3ccnc4ccccc34)CC2)cc1O`, the activity change, negative = inhibition was -0.0528%.

`CC(C)(C)C(=O)Oc1ccc2c(c1)nc(NC(=O)c1cccc([N+](=O)[O-])c1)n2CCCO`: the activity change, negative = inhibition is -3.08%.

With `CCS(=O)(=O)N1CC(CC#N)(n2cc(-c3ncnc4[nH]ccc34)cn2)C1`, the activity change, negative = inhibition was -4.12%.

Turning to `O=C(O)c1ccccc1C(=O)Nc1ccc(-c2ccccc2)cc1`, the activity change, negative = inhibition is -4.23%.

With `C[C@H](NC(=O)C(=O)Nc1ccccc1C(C)(C)C)C(=O)N[C@@H](CC(=O)O)C(=O)COc1c(F)c(F)cc(F)c1F`, the activity change, negative = inhibition is 0.0107%.

In the case of `COc1ccc(Cc2nccc3cc(OC)c(OC)cc23)cc1OC`, the activity change, negative = inhibition was -0.43%.

`COc1cc(Nc2ncc(F)c(Nc3ccc4c(n3)NC(=O)C(C)(C)O4)n2)cc(OC)c1OC`: the activity change, negative = inhibition was -9.37%.

These data come from PubChem BioAssay (NCATS).
